# Bioassay records (PubChem BioAssay)
# Compounds with a hit are over-represented: about 3.4% of the library has one in this group of screens.
# MITF primary: human MITF inhibition, primary screen. AID 1259374. actives 0.91% (n = 650,000). AlphaScreen MITF homodimerization, bead proximity signal. inhibition, % at 2.6 µM; in the data active = inhibition above about 50%;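 note: 0% = vehicle wells with protein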
# FBW7 act: activators of human E3 ligase FBW7; Q969H0; actives 0.13% (n = 650,000); AID 1259310; AlphaScreen FBW7–phospho-cyclin E peptide binding, activator screen; normalized activity (activation), % at 26.1 µM; in the data active = normalized activity above about 1.9%;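 note: purified mutant Fbw7 with reduced substrate affinity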
# GPR151 ag: human GPR151 activation. actives 1% (n = 650,000). AID 1508602. PathHunter beta-arrestin GPR151 cells, luminescence. activation, % at 11.2 µM. Q8TDV0; in the data active = activation above about 4.9%;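 note: 0% = median of compound wells and 100% = cells with positive control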
# TEAD-YAP block: TEAD-YAP interaction inhibition; actives 1.4% (n = 640,000); inhibition, % at 9.12 µM; AID 1259422; HEK-TIYL cells, TEAD-Gal4/YAP UAS-luciferase luminescence; in the data active = inhibition above about 32%;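 note: 0% = median of test compound wells and 100% = reference inhibitor wells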
# Active calls of the source: *.
SMILES,MITF primary,FBW7 act,GPR151 ag,TEAD-YAP block
CN(CC(=O)Nc1ccc(F)cc1)C(=O)CCl,16.1,0.0,-2.8,42.4*
CCOc1cc(/C=C(/C#N)C(=O)Nc2ccc(O)cc2)ccc1O,-11.5,0.0,0.7,49.7*
COc1ccc(C(=O)Nc2ncc(Cc3ccc(F)cc3)s2)cc1OC,10.0,1.0,0.2,54.8*
Cc1ccccc1NC(=O)NC1(C(F)(F)F)Oc2ccc(Cl)cc2O1 (stereo not given),28.7,0.0,-0.1,4.2
Cc1ccc2nc(-c3ccc(O)cc3O)cn2c1,0.1,-0.4,0.9,79.7*
Cc1cccc(NC(=O)CSc2nc3cc4c(cc3cc2C#N)OCCO4)c1,2.6,-0.2,0.0,57.0*
C/C(=N\NC(=O)c1nnn(-c2nonc2N)c1-c1ccccc1)c1ccccc1O,21.7,0.1,-0.7,43.8*
CCOc1ccccc1NC(=O)C(C)Oc1ccccc1 (stereo not given),-13.1,0.0,0.3,-0.8
Cc1ccc(/C=N/NC(=O)C2CC(=O)N(c3ccccc3)C2)cc1 (stereo not given),-18.4,-0.1,-0.4,25.9
CC(C)Cn1c(=O)[nH]c2nc(-c3cnn(C)c3)cnc21,11.1,-0.1,0.0,0.5
CC1=NN(c2ccccc2)C(=O)C1C(=O)c1ccc(Br)cc1 (stereo not given),0.8,0.0,-0.6,37.2*
Cc1ccnc(NC(c2ccco2)c2c(C)[nH]c3ccccc23)c1 (stereo not given),-8.8,-0.2,-0.2,38.0*
Cc1ccc(S(=O)(=O)N(Cc2ccsc2)C2CC2)s1,-4.2,0.4,0.1,-2.6
CC(=O)Nc1cccc2c1C(=O)c1cccc(NC(C)=O)c1C2=O,-9.1,0.3,-1.1,3.5
O=C(NCCC1=CCCCC1)c1csc(Nc2cccnc2)n1,19.5,0.1,1.7,5.7
Cc1ccc(N=c2c([N+](=O)[O-])nn(-c3ccc4c(c3)OCCO4)n2O)c(Cl)c1,-3.9,-0.1,1.2,46.9*
C(=C\c1ccco1)/C=N/Nc1nc(Nc2ccccc2)nc(N2CCOCC2)n1,14.3,-0.8,-0.9,-11.6
c1ccc(-n2cnc3c(NC4CC4)nc(N4CCN(c5ccccn5)CC4)nc32)cc1,16.0,0.0,-0.6,37.5*
CC1=NN(c2ccccc2)C(=O)/C1=C/c1cccn1-c1ccccc1,64.2*,-1.3,-0.7,-43.8
COc1ccc(C(=CCl)c2ccc(OC)cc2)cc1,-9.1,-0.1,2.3,41.6*
Cc1nn(CC(=O)N2CCN(C)CC2)c(=O)c2cccn12,-0.2,-0.3,2.8,0.6
CCNc1nc(NC(C)CC)nc(ON=C(C)C)n1 (stereo not given),28.8,0.2,-0.2,35.9*
O=c1nc2s/c(=C\c3ccco3)c(=O)n2nc1Cc1ccc(F)cc1,70.3*,-1.8,0.5,2.4
CN(C)c1ccc(C2N=C(c3ccccc3)NO2)cc1 (stereo not given),8.1,0.0,-4.0,34.8*
COc1ccc(S(=O)(=O)/N=C2/C=C(Nc3ccccc3OC)C(=O)c3ccccc32)cc1,57.2*,-0.4,-1.7,-2.9
SMILES,MITF primary,FBW7 act,GPR151 ag,TEAD-YAP block
O=C(CNc1ccncc1)c1c[nH]c2ccccc12,-12.4,-0.2,1.5,82.9*
Cc1c2cnc3nn(-c4ccccc4)c(=O)c-3cc2c(C)n1-c1ccccc1,-5.2,-0.2,0.7,84.7*
Cn1c(-c2cccc([N+](=O)[O-])c2)cnc1NCc1cccc(O)c1,39.0,-0.1,0.3,-10.4
COc1cc(C2C(C#N)=C(N)N(N(C)C)C3=C2C(=O)CC(c2ccccc2)C3)cc(OC)c1OC (stereo not given),-1.8,-0.2,-0.3,56.9*
COc1ccc(CCNc2nc(Nc3ccc(C(F)(F)F)cc3)nc3nc[nH]c23)cc1,5.0,0.1,-0.9,9.0
Cn1c2ccccc2n2c(=O)n(Cc3cc4c(cc3Cl)OCO4)nc12,-6.1,0.0,-1.3,9.7
COc1ccc(OC)c(CN2CCN(C(=O)c3cccc4ccccc34)CC2)c1,48.4,-0.5,-0.2,-1.9
Nc1ccc(O)c(-c2nc3cc(Cl)ccc3o2)c1,4.3,0.0,-1.7,-42.9
Cc1[nH]nc(Nc2ccc(Cl)c(Cl)c2)c1[N+](=O)[O-],7.6,0.2,0.1,-62.1
Cc1cc(-c2ccccc2)nc2cc(C(=O)Nc3cccc(O)c3)nn12,5.7,0.1,2.0,24.7
